About 83,000 compounds went through this panel and 20% of them were active in at least one assay; those are over-represented in the sample as a whole.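 Note: values are percent growth. 100 is the growth of untreated cells, values between 100 and 0 indicate rising inhibition; between -100 and 0 indicates cell death.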 Values without a mark were called inactive. Activity calls are given as the source filed them. Rule for the calls: active = growth percent below 10; inactive = the rest.
Assays:
Experiment in all cases: NCI-60 one-dose screen, 48 h (100 = growth as untreated, 0 = no growth, -100 = all killed)
[1] = tested on: T-47D breast; conditions: 10 µM
[2] = tested on: BT-549 breast; conditions: 10 µM
[3] = tested on: MDA-MB-435 melanoma; conditions: 10 µM
[4] = tested on: SW-620 colon; conditions: 10 µM
[5] = tested on: MCF7 breast; conditions: 10 µM unless noted
[6] = tested on: HCT-116 colon; conditions: 10 µM
[7] = tested on: HCC-2998 colon; conditions: 10 µM
[8] = tested on: KM12 colon; conditions: 10 µM

| SMILES | growth [1] | growth [2] | growth [3] | growth [4] | growth [5] | growth [6] | growth [7] | growth [8] |
| --- | --- | --- | --- | --- | --- | --- | --- | --- |
| CCOC(=O)C1OC1c1ccccc1 (stereo not given) | 98.8% | 102% | 107% | 107% | 96% | 98.6% | 108% | 100% |
| O=C(Nc1cccc(NC(=O)Nc2cc(C(F)(F)F)ccc2Cl)c1)Nc1cc(C(F)(F)F)ccc1Cl | 8.32% (active) | 17.8% | 12.8% | 13.5% | 6.53% (active) | 13.2% | 37.6% | 12.1% |
| CCN=c1cc2sc3cc(NCC)c(C)cc3nc-2cc1C | -1.96% (active) | 36.4% | -35.1% (active) | 0.622% (active) | -11.5% (active) | 7.17% (active) | 30.7% | -1.68% (active) |
| COc1ccccc1NC(=O)c1cc2cc(Br)ccc2cc1O | 9.84% (active) | 18.8% | 10.2% | 10.9% | -2.37% (active) | 3.77% (active) | 20.1% | 9.92% (active) |
| O=c1cc2oc3cc(O)c(O)cc3c(-c3ccccc3O)c-2cc1O | 70.8% | 77.7% | 68.9% | 89.3% | 75.8% | 59.2% | 94.7% | 92.7% |
| CCc1nc(N)nc(N)c1-c1ccc(Cl)cc1 | 100% | 67.7% | 35% | 27.2% | 67.8% | 25.4% | 75.9% | 82.5% |
| CC(=O)Oc1ccc(Br)cc1C(=O)O | 97.6% | 97.7% | 104% | 107% | 94.3% | 95.4% | 100% | 115% |
| Cc1cc(=O)n(-c2ccc(F)cc2)[nH]1 | 69.5% | 105% | 105% | 103% | 86.7% | 104% | 106% | 106% |
| CNc1nc(NC)c2cn[nH]c2n1 | 101% | 103% | 111% | 106% | 97.3% | 99.4% | 100% | 105% |
| CC(=O)Cc1ccc(-c2ccccc2)cc1 | 97.6% | 109% | 114% | 108% | 93.3% | 103% | 101% | 101% |
| Oc1ccc(Cc2ccccc2)c2cccnc12 | 25.3% | 11% | 32.2% | 31.4% | 14.1% | 7.1% (active) | 26.2% | 24.8% |
| CCCCC(CC)COC(C)=O (stereo not given) | 97.2% | 107% | 105% | 104% | 96% | 108% | 105% | 101% |
| CCCC(=O)Nc1ccc2c(c1)CN1C(=O)c3ccccc3C1=N2 | 101% | 107% | 106% | 105% | 96% | 102% | 85.4% | 97.5% |
| CCC(C)(O)c1ccc(C)cc1 (stereo not given) | 104% | 105% | 106% | 98.2% | 100% | 108% | 105% | 100% |
| CNS(=O)(=O)c1ccc(Cl)c(Cl)c1 | 99.2% | 112% | 98.7% | 104% | 98% | 107% | 118% | 108% |
| COC(=O)/C=C\C(=O)OC | 113% | 99.7% | 115% | 105% | 103% | 108% | 103% | 113% |
| O=C(OCC(O)C1OC(c2ccccc2)OC(COC(=O)c2ccccc2)C1O)c1ccccc1 (stereo not given) | 109% | 110% | 102% | 109% | 91.1% | 109% | 103% | 111% |
| c1ccc(Sc2ccccc2)cc1 | 99.6% | 100% | 99.6% | 107% | 97.6% | 110% | 105% | 102% |

| SMILES | growth [1] | growth [2] | growth [3] | growth [4] | growth [5] | growth [6] | growth [7] | growth [8] |
| --- | --- | --- | --- | --- | --- | --- | --- | --- |
| N#CCCN(CCCN1CCOCC1)CN1C(=O)c2ccccc2C1=O | 96% | 128% | 108% | 114% | 95.8% | 109% | 101% | 112% |
| CC(C)(C)n1nc(C2CC2)c(Br)c1NC(=O)c1ccccc1F | 108% | 110% | 102% | 105% | 95.7% | 109% | 106% | 98.5% |
| CCOC(=O)C1=C(Nc2ccc(Br)cc2)C(=O)N(CC)C1 | 107% | 86.9% | 101% | 100% | 105% | 95.9% | 101% | 101% |
| COc1ccc(C(=O)C(Br)C(Br)C(=O)O)cc1 (stereo not given) | 106% | 99.5% | 108% | 113% | 91.1% | 94.9% | 113% | 111% |
| COc1cc(/C=C(\C#N)C(=O)c2ccccc2)ccc1OCc1ccccc1 | 105% | 94.9% | 101% | 99.4% | 96.6% | 104% | 89.8% | 99.1% |
| COc1cc2c3c(n(C)c(=O)c2cc1OC)-c1cc2c(cc1C3=O)OCO2 | 28.2% | 68.6% | 72.3% | 58.8% | 26.8% | 51.5% | 64.5% | 83.9% |
| CC(=O)/C(Cc1ccccc1)=N/O | 89.8% | 90.8% | 103% | 98.4% | 94.5% | 87.4% | 111% | 105% |
| COc1ccc(-c2cc3c(nn2)-c2ccccc2C3=O)cc1 | 77.5% | 89.7% | 10.4% | 4.15% (active) | 16.2% | 32% | 34.5% | 37.1% |
| COC(=O)c1ccccc1N(C)C | 93.5% | 103% | 108% | 107% | 97.1% | 98.4% | 113% | 107% |
| COc1cc(/C=C/C(=O)c2ccccc2)cc(OC)c1OC | 91.4% | 72% | 13.7% | 12.3% | 9.65% (active) | 20.6% | 94.3% | 12.6% |
| Nc1ccccc1SC(CC(=O)c1ccccc1)c1c(Cl)cccc1Cl (stereo not given) | 69.4% | 68% | 39.7% | 10.2% | 14.8% | -29.7% (active) | 86.9% | 33.1% |
| CC(C)CCCC(=O)O | 104% | 108% | 105% | 100% | 96% | 107% | 103% | 102% |
| Oc1ccc(N=Nc2ccc(Br)cc2)c(O)c1 | 28% | 46.1% | -49% (active) | 18.8% | 15.6% | 18.1% | 33.6% | 8.35% (active) |
| S=c1[nH]ccn1-c1ccccc1Cl | 107% | 117% | 108% | 111% | 99.5% | 107% | 113% | 104% |
| Nc1ccc(N)c([N+](=O)[O-])c1 | 91.3% | 96.9% | 109% | 97.7% | 101% | 99.6% | 106% | 104% |
| O=S(=O)(O)c1ccc(Cl)c(Cl)c1 | 105% | 97.7% | 100% | 111% | 99.9% | 105% | 104% | 111% |
| O=C(NN=C1CCCCC1)C(=O)NN=C1CCCCC1 | 99.7% | 100% | 117% | 117% | 92.5% | 106% | 113% | 105% |

— PubChem BioAssay (NCI)
